16 compounds from PubChem BioAssay (NCATS) can be followed below.

The structures appear in SMILES notation. Inconclusive results are not listed. Entries that show only a call come without a potency. Activity calls are given as the source filed them. Calls come from the whole dose curve; as a rule, active = well fitted curve in the direction sought with a large enough effect; inconclusive = small, poorly fitted or top-dose-only effect, or another doubt; inactive = no such curve, though single readings can be large; an effect the other way counts as inactive or inconclusive.

One assay has as its system Zika virus NS2B-NS3 protease. The assay can be described thus: Primary screen GU AMC qHTS for Zika virus inhibitors (AID 1347154). Note: nearly all actives have a fitted effect of over 70% in size. As to conditions: Zika NS2B-NS3 unlinked protease, AMC fluorogenic substrate; series mostly up to 54.1 µM. The gist of the method:
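Unlinked Zika NS2B hydrophilic domain/NS3 protease domain noncovalent complex (25 nM final) in 10 mM Tris-HCl pH 8.0, 0.01% Tween 20, with AMC peptide substrate. Fluorescence (ex 340, em 450 nm) change over 15 min, room temperature; percent inhibition fitted to 4-parameter Hill equation.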
On the technique in general: qHTS replaces the single test concentration by a dilution series.
On to `COc1cc2c(CCNC(C)=O)c[nH]c2cc1Cl`, for which the Potency entry is “inactive”. On the same count and under the same terms, with `CC(C)(C=O)Cc1cc(C(C)(C)C)c(O)c(C(C)(C)C)c1` the entry was “inactive”. On the same count and under the same terms, with `C[C@@H](CN1CCC(Cc2ccccc2)CC1)[C@@H](O)c1ccc(O)cc1` the entry was “inactive”. Same read-out and setting: with `CC(C)NC[C@H](O)COc1cccc2[nH]ccc12` the entry was “inactive”; with `NS(=O)(=O)C#Cc1ccccc1`, “inactive”; with `O=C(O)c1cc(=O)c2c(Cl)cc(Cl)cc2[nH]1`, “inactive”.

Regarding `O=C(O)CNC(=O)C(CS)Cc1ccccc1` (stereo not given), the Potency result is “inactive”. On the same count and under the same terms, with `O=C1C(SCCO)=C(SCCO)C(=O)c2ccccc21` the entry was “inactive”; with `Cc1ccc(O)c(N=Nc2ccccc2)n1`, “inactive”. On the same count and under the same terms, with `OC[C@H]1O[C@@H](n2cnc3c(NC4CCCCC4)ncnc32)[C@H](O)[C@@H]1O` the entry was “inactive”. The same measure, in the same setting: with `CN1CC(=O)N/C1=N/C(=O)Nc1cccc(Cl)c1` the entry was “inactive”.

The next assay concerns Zika virus NS2B-NS3 protease (unlinked complex). The assay can be described thus: Primary screen GU Rhodamine qHTS for Zika virus inhibitors: Unlinked NS2B-NS3 protease assay (AID 1347159). Note: nearly all actives have a fitted effect of over 60% in size. As to conditions: Recombinant ZIKV NS2B-NS3 protease, Rhodamine110 substrate fluorescence; series mostly up to 107 µM. The gist of the method:
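Noncovalent NS2B hydrophilic domain–NS3 protease domain complex (25 nM) preincubated 15 min at room temperature with compounds (up to 114 microM) in 10 mM Tris-HCl pH 8.0, 0.01% Tween 20; 1.5 microM Rhodamine110 substrate added, fluorescence change over 15 min fitted to Hill equation.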
In the case of `O=C(Nc1ccc2[nH]ncc2c1)C1CCC1`, the Potency entry is “inactive”. On to `O=C(Nc1ccc2c(c1)CCN(Cc1ncn[nH]1)C2)c1ccccc1-c1ccc(C(F)(F)F)cc1`, for which the Potency result was “inactive”. For the compound `CN(CCCOc1ccc(Cc2ccccc2)cc1)CCC(=O)O`, the Potency entry was “inactive”. On the same count and under the same terms, with `CS(=O)(=O)c1ccc(-n2nc(C(F)(F)F)cc2-c2ccc(F)cc2)cc1` the entry was “inactive”.

Another assay relates to Zika virus NS2B-NS3 protease (linked construct). The assay is described as follows: Primary screen NINDS Rhodamine qHTS for Zika virus inhibitors (AID 1347160). Note: nearly all actives have a fitted effect of over 55% in size. The note with it: purified NS2B-NS3 protease, Rhodamine110 substrate fluorescence; series mostly up to 57.1 µM. The gist of the method: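 Purified linked NS2B-NS3 protease (NS2B hydrophilic domain joined to NS3 protease by flexible linker), 25 nM in 10 mM Tris-HCl pH 8.0, 0.01% Tween 20. Compounds titrated, 15 min preincubation at room temperature; 1.5 microM Rhodamine110 substrate, FITC fluorescence change over 15 min.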
With `O=C(Nc1ccc2[nH]ncc2c1)C1CCC1`, the Potency entry was “inactive”.

For `O=C(Nc1ccc2c(c1)CCN(Cc1ncn[nH]1)C2)c1ccccc1-c1ccc(C(F)(F)F)cc1`, the Potency result was “inactive”.

With `CN(CCCOc1ccc(Cc2ccccc2)cc1)CCC(=O)O`, the Potency result was “inactive”. Still for that read-out and setting: with `CS(=O)(=O)c1ccc(-n2nc(C(F)(F)F)cc2-c2ccc(F)cc2)cc1` the entry was “inactive”; with `NS(=O)(=O)c1ccc(-n2nc(C(F)(F)F)cc2-c2ccc(Cl)cc2)cc1`, “inactive”.
